Bioassay records from PubChem.
D2 ag-1: D2 dopamine receptor (human) agonism. P14416. HEK293 T-REx D2 cells, calcium flux agonist mode. activation, % at 2 µM. 340,000 tested, 0.53% active. AID 485358;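 active = activation over 3 SD above normal in the single-dose calcium agonist read, cut at about 30% in these data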; note: 0% is about no effect
Target sequence (P14416 whole entry, looked up): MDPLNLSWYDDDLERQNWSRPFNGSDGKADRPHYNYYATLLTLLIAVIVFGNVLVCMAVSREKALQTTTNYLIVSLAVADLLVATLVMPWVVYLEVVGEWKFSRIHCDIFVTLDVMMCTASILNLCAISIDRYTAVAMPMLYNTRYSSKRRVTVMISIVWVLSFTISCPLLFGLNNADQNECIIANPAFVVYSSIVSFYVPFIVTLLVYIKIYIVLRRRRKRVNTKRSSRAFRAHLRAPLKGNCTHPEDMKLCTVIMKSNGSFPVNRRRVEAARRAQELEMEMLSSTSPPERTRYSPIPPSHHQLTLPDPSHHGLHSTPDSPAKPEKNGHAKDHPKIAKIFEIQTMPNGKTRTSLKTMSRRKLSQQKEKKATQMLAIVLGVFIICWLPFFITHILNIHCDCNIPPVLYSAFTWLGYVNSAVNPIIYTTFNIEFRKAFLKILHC
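HEK293 Trex D2 cells, tetracycline-induced, o/n 30 C 5% CO2; no-wash Ca dye, RT 30–90 min; 10-cycle baseline, 23 nl cpd added, kinetic Ca read 180 s; agonist hits = positive Ca response.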
D2 ag-2: human D2 receptor agonism in beta-arrestin assay; P14416; DiscoveRx PathHunter D2 beta-arrestin, luminescence, 90 min; 100% = 57 uM dopamine signal; activation, % (concentration not given with the values); 360,000 tested, 0.084% active; in the data active = activation above about 40%
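DiscoveRx PathHunter D2 beta-arrestin cells (2,100/well) attached overnight, then compound-stimulated 90 min at 37 C in HBSS/10 mM HEPES/0.1% Tween-20 buffer; beta-galactosidase complementation read by luminescence after 1 h at ambient temperature. Dopamine 57 uM final (EC100) as control.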
D2 PAM-1: positive allosteric modulators of human D2 dopamine receptor. P14416. AID 485347. 340,000 tested, 0.34% active. HEK293 T-REx D2, calcium flux, EC20 dopamine potentiation. potentiation, % at 10 µM;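 active = potentiation over 3 SD above the plate norm, cut at about 30% in these data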; note: 0% is about no effect
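Tetracycline-induced Hek293 Trex D2 cells, force-coupled to calcium, loaded with no-wash calcium dye. Compound added with 180 s kinetic read for agonism, then EC20 dopamine and a further 180 s read for potentiation.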
D2 PAM-2: positive allosteric modulators of human D2 dopamine receptor; 360,000 tested, 0.23% active; DiscoveRx D2 beta-arrestin cells, luminescence, 90 min; 100% = 57 uM dopamine signal; AID 624464; potentiation, % (no concentration beside the values); in the data active = potentiation above about 50%
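PathHunter beta-arrestin assay in DiscoveRx D2 cells. Compounds were added with an EC20 of dopamine (50 nM final) for 90 min at 37 deg C. Luminescence was read 1 h after detection reagent, with 57 uM dopamine as the EC100 control.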
D2 antag: antagonists of human D2 dopamine receptor | P14416 | HEK293 TREx D2 cells, calcium flux, dopamine EC80 | inhibition, % at 10 µM | 340,000 tested, 2% active | AID 485344; in the data active = inhibition above about 30%; inactive = below that, where a call was filed; note: 0% is about no effect
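HEK293 T-REx D2 cells, tet-induced, calcium dye no-wash. Cpd pintool add, 180 s kinetic, then EC80 DA, 180 s kinetic. Ca flux read.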
Active calls of the source: *. Most compounds without a hit are left out; they make up all but 2.4% or so of the library.

What do the screens show for `COc1ccc(OCCN2CCN(C(=O)c3ccc(OC(F)F)c(OC)c3)CC2)cc1`?
D2 ag-1: 11; D2 ag-2: 3; D2 PAM-1: 11; D2 PAM-2: 1; D2 antag: -4

What do the screens show for `CCc1ccc(NC(=O)c2sc3nc(C)c(Cl)c(C)c3c2NC(=O)c2ccccc2)cc1`?
D2 ag-1: 0; D2 PAM-1: -5

What do the screens show for `COc1ccccc1C1CCN(Cc2ccc(Cl)c(Cl)c2)CC1`?
D2 ag-1: -1; D2 ag-2: -3; D2 PAM-1: -29; D2 PAM-2: -16; D2 antag: 84*

How did COc1ccc(/C(C)=N/Nc2nccnc2Cl)cc1 do in these assays?
D2 ag-1: 0; D2 ag-2: 5; D2 PAM-1: 10; D2 PAM-2: -5; D2 antag: 36*

How did Cc1cccc(C(=O)N(C(=O)c2cccc(C)c2)N(C)C)c1 do in these assays?
D2 ag-2: 1; D2 PAM-2: -5

How did COc1ccc2c3c(cccc13)C(=O)CC2 do in these assays?
D2 ag-1: 49*; D2 ag-2: -4; D2 PAM-1: -11; D2 PAM-2: -8; D2 antag: -15

What do the screens show for `N/C(Cc1ccc([N+](=O)[O-])cc1)=N\OC(=O)c1ccc(Br)o1`?
D2 ag-1: -1; D2 ag-2: inconclusive; D2 PAM-1: -5; D2 PAM-2: 132*; D2 antag: -2

What do the screens show for `O=C(CN1C(=O)NC(Cc2ccccc2)C1=O)Nc1ccc(F)cc1` (stereo unspecified)?
D2 ag-1: 0; D2 ag-2: 1; D2 PAM-1: -3; D2 PAM-2: -1; D2 antag: -14

What do the screens show for `Cc1cc2ncn(/N=C/c3ccc4c(c3)OCO4)c2cc1C`?
D2 ag-1: 2; D2 ag-2: -3; D2 PAM-1: -1; D2 PAM-2: -3; D2 antag: 89*

Results for COCCCN(C(=O)Cc1coc2cc(C)c(C)cc12)c1c(N)n(Cc2ccccc2)c(=O)[nH]c1=O ?
D2 ag-1: 0; D2 ag-2: -1; D2 PAM-1: 5; D2 PAM-2: -2; D2 antag: 48*

How did O=S(=O)(NCCc1nnc2ccc(SCc3ccccc3Cl)nn12)c1ccccc1 do in these assays?
D2 ag-1: 0; D2 PAM-1: 0

What do the screens show for `Cc1ccc(C(=O)NC2CC3CCC(C2)N3Cc2ccco2)cc1` (stereo unspecified)?
D2 ag-1: 0; D2 ag-2: -3; D2 PAM-1: -26; D2 PAM-2: -36; D2 antag: 21

What do the screens show for `CCS(=O)(=O)c1ccccc1C(=O)NC1CCCc2ccccc21` (stereo unspecified)?
D2 ag-1: -2; D2 ag-2: 3; D2 PAM-1: 7; D2 PAM-2: -5; D2 antag: 12

What do the screens show for `O=C(O)c1ccc(N/N=C/C2=C(N3CCOCC3)C(=C\c3ccccc3)/CC2)cc1`?
D2 ag-1: 11; D2 ag-2: 11; D2 PAM-1: -5; D2 PAM-2: 51*; D2 antag: 10

Results for Cc1c(NC(=O)c2cccnc2Cl)c(=O)n(-c2ccccc2)n1C ?
D2 ag-1: 0; D2 ag-2: -5; D2 PAM-1: -8; D2 PAM-2: -6; D2 antag: 36*

How did CCOC(=O)C1CCN(C(=O)c2cc(S(=O)(=O)N3CCCCCC3)ccc2OC)CC1 do in these assays?
D2 ag-1: -1; D2 ag-2: -3; D2 PAM-1: 10; D2 PAM-2: -10; D2 antag: 38*

How did Cc1ccc(NC(=S)NC(NC(=O)c2ccco2)C(Cl)(Cl)Cl)cc1 (stereo unspecified) do in these assays?
D2 ag-1: 1; D2 ag-2: 0; D2 PAM-1: -2; D2 PAM-2: -16; D2 antag: -3

How did CSCCC(NC(=O)c1ccccc1)C(=O)NCc1ccc(S(N)(=O)=O)cc1 (stereo unspecified) do in these assays?
D2 ag-1: 1; D2 ag-2: 2; D2 PAM-1: -8; D2 PAM-2: 0; D2 antag: 31*

What do the screens show for `COc1cccc(CNS(=O)(=O)c2ccc(S(=O)(=O)N3CCCC3)cc2)c1`?
D2 ag-1: -1; D2 ag-2: -1; D2 PAM-1: 32*; D2 PAM-2: -2; D2 antag: 13

How did O=c1[nH]c(Nc2ccc3c(c2)OCCO3)nnc1Cc1ccccc1 do in these assays?
D2 ag-1: 0; D2 ag-2: -2; D2 PAM-1: 2; D2 PAM-2: -14; D2 antag: 49*

How did O=C(CN1CCc2ccccc21)NC(=O)NC1CCCCC1 do in these assays?
D2 ag-1: -1; D2 ag-2: -3; D2 PAM-1: -16; D2 PAM-2: -13; D2 antag: 33*

How did Cc1nn(CC(=O)NCCN2CCOCC2)c(=O)c2ccccc12 do in these assays?
D2 ag-1: 0; D2 ag-2: -4; D2 PAM-1: 1; D2 PAM-2: -7; D2 antag: 8

How did CC(C)(C)c1ccc(C(=O)Nc2ccc(C(=O)OCc3cc(=O)n4ccsc4n3)cc2)cc1 do in these assays?
D2 ag-1: -1; D2 PAM-1: -2

Results for O=C(NCc1nc(-c2ccc(Cl)cc2)no1)c1ccco1 ?
D2 ag-1: 0; D2 ag-2: 0; D2 PAM-1: 12; D2 PAM-2: -1; D2 antag: 34*

Results for COc1ccc(NC(=O)C2CCN(S(=O)(=O)c3c(C)noc3/C=C/c3ccco3)CC2)cc1 ?
D2 ag-1: 1; D2 PAM-1: 4

What do the screens show for `O=S(=O)(c1ccc(Cl)cc1)N1CCCC(c2nc(-c3ccc(F)cc3)no2)C1` (stereo unspecified)?
D2 ag-1: 0; D2 ag-2: 0; D2 PAM-1: -3; D2 PAM-2: -1; D2 antag: 51*

What do the screens show for `COc1ccc(OCC(=O)N(Cc2cccc(OC)c2)C2CCS(=O)(=O)C2)cc1` (stereo unspecified)?
D2 ag-1: 1

What do the screens show for `CCCCn1nnc(NC(=O)c2ccc(-c3ccccc3[N+](=O)[O-])o2)n1`?
D2 ag-1: -2; D2 ag-2: -4; D2 PAM-1: -27; D2 PAM-2: -7; D2 antag: 52*

How did COc1ccc(CCN(C)C/C=C/c2ccccc2[N+](=O)[O-])cc1OC do in these assays?
D2 ag-1: 1; D2 ag-2: -4; D2 PAM-1: -23; D2 PAM-2: -22; D2 antag: 57*

Results for CCOC(=O)C1(CC2CC2)CCN(Cc2ccc(C(=O)OC)cc2)CC1 ?
D2 ag-1: 0; D2 ag-2: -2; D2 PAM-1: -23; D2 PAM-2: -14; D2 antag: 72*

Results for CC(=O)c1ccc(OCCCC(=O)Nc2cc(S(=O)(=O)N(C)C)ccc2C)cc1 ?
D2 ag-1: 1; D2 ag-2: -4; D2 PAM-1: -17; D2 PAM-2: -31; D2 antag: 19
